JMJD2A Tudor – qHTS Assay for Inhibitors of JMJD2A-Tudor Domain | AlphaScreen JMJD2A-Tudor / H3K4me3 peptide binding | Potency, µM (doses to about 114 µM), without a hit: top-dose activity change, negative = inhibition, most hits filed as inhibitors | 390,000 tested, 4.4% active | AID 504339, 2011; further: on the % scale 0 is the no-effect control and ±100 the full control effect; nearly all actives have a fitted effect of over 50% in size
HP1b chromo inh – HTS for Inhibitors of HP1-beta Chromodomain Interactions with Methylated Histone Tails; Potency, µM (titrated, usually from 114 µM), inactives show at the highest dose activity change, negative = inhibition, hits mostly inhibitors; 390,000 tested, 0.56% active; AlphaScreen HP1-beta / biotin-H3K9me3 peptide binding; AID 540317, 2011; further: nearly all actives have a fitted effect of over 70% in size
Target sequence (P83916 whole entry, looked up): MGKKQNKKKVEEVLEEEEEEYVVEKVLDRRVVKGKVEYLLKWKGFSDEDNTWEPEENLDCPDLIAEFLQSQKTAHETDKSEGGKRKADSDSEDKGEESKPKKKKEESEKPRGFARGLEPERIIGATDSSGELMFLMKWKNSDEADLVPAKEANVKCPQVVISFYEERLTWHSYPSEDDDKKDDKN
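Compound inhibition of the preformed complex between 50 nM HP1-beta and 50 nM biotinylated H3K9me3 peptide was read by AlphaScreen. Buffer was PBS pH 7.4 with 0.01% Tween-20. Incubations ran 30 min at room temperature, with 10 ug/mL donor/acceptor beads.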
L3MBTL1 block – qHTS Assay for the Inhibitors of L3MBTL1; AlphaScreen L3MBTL1–H3K9me1 peptide binding; 230,000 tested, 0.66% active; AID 485360, 2010; Potency, µM (series often up to 57.1 µM), for inactives: at the top dose activity, negative = inhibition, most hits filed as inhibitors; Lethal(3)malignant brain tumor-like protein 1 (Homo sapiens), Q9Y468; further: on the % scale 0 is the no-effect control and ±100 the full control effect; nearly all actives have a fitted effect of over 60% in size
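Displacement of a biotinylated histone H3(1-15) peptide monomethylated at Lys9 (75 nM) from L3MBTL1 (50 nM) was measured by AlphaScreen after a 30 min room-temperature compound incubation; cefsulodin titration served as intraplate control.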
BAZ2B inh – qHTS Assay for Inhibitors of BAZ2B. Bromodomain adjacent to zinc finger domain protein 2B (Homo sapiens), Q9UIF8. AlphaScreen BAZ2B-H3K14Ac peptide displacement. Potency, µM (doses to about 114 µM), for inactives: at the highest dose activity change, negative = inhibition, most hits filed as inhibitors. 360,000 tested, 4.4% active; further: on the % scale 0 is the no-effect control and ±100 the full control effect; nearly all actives have a fitted effect of over 60% in size
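AlphaScreen displacement: compounds (up to 110uM) incubated 30 min at room temperature with a preformed 50 nM BAZ2B/50 nM biotinylated H3K14Ac peptide complex in PBS pH 7.4 with Tween-20. Donor and acceptor beads at 10 ug/mL final added, 20 min light-protected before reading.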
Sfp inh – qHTS Assay for Inhibitors of Bacillus subtilis Sfp phosphopantetheinyl transferase (PPTase) | 4'-phosphopantetheinyl transferase ffp (Bacillus subtilis), Q9F4F7 | Biochemical Sfp PPTase activity, qHTS | Potency, µM, without a hit: largest response in the series, negative = inhibition, hits mostly inhibitors | 310,000 tested, 3.5% active | AID 1490, 2009;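 further: the enzyme is Sfp with the accession as filed and its product quenches rhodamine fluorescence; 0% = enzyme reaction without inhibitor and -100% = no enzyme wells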
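Compounds were incubated with enzyme (final 15 nM) for 15 min at room temperature before substrate addition started the reaction. Fluorescence at 525 nm excitation, 598 nm emission was recorded immediately and after 30 minutes.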
G9a inh – qHTS Assay for Inhibitors of Histone Lysine Methyltransferase G9a | Histone-lysine N-methyltransferase EHMT2 (Homo sapiens), Q96KQ7 | G9a H3K9 monomethylation, AlphaScreen, 2 h | Potency, µM (top dose mostly 102 µM), for the others: at the top dose activity, negative = inhibition, hits mostly inhibitors | 350,000 tested, 8.8% active | AID 504332, 2011; further: on the % scale 0 is the no-effect control and ±100 the full control effect; nearly all actives have a fitted effect of over 75% in size
Target sequence (Q96KQ7 913-1193 limits assumed): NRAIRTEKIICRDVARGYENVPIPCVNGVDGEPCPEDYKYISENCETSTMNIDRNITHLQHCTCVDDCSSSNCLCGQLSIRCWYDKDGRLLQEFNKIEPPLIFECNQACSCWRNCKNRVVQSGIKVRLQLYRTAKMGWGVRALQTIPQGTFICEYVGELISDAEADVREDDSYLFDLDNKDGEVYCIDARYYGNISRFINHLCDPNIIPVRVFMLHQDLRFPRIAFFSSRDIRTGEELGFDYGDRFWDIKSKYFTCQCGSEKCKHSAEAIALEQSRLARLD
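Readings reflect AlphaScreen signal from monomethyl-H3K9 antibody detection. HMT at 20 nM; substrate b-H3K9 500 nM; cofactor SAM 20 uM; 2 h RT reaction; compounds tested as titrations in qHTS with 15 min preincubation.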
An asterisk follows results filed as active; ? = inconclusive; . = not tested or not shown; [ ] = remark or other dose. A selection: hits, their analogues and other compounds. The true share with any hit is near 12%. The call rests on the fitted dose curve; in most records, active means well fitted curve in the direction sought with a large enough effect; inconclusive means small, poorly fitted or top-dose-only effect, or another doubt; inactive means no such curve, though single readings can be large; an effect the other way counts as inactive or inconclusive. Potency means the concentration at half of the fitted maximal effect.

SMILES	JMJD2A Tudor	HP1b chromo inh	L3MBTL1 block	BAZ2B inh	Sfp inh	G9a inh
Cc1cccc(NC(=O)c2ccc(CN3CC(=O)N4CCCCC4C3=O)cc2)c1C (stereo not drawn)	-11.6%	15.0%	.	0.7%	.	2.0%[59 µM]
O=C1CCC(C(=O)OCC(=O)N2N=C3/C(=C/c4ccccc4)CCCC3C2c2ccccc2)N1 (stereo not drawn)	?	-1.0%	.	?	-24.3%	56.2µM*
Cc1ccc(C(=O)N/C(=C/c2ccc(N(C)C)cc2)C(=O)NCC2CCCO2)cc1 (stereo not drawn)	-29.8%	1.1%	.	-4.0%	7.5%	28.2µM*
CCOC(=O)c1ccc(S(=O)(=O)N2CCN(CC(O)COc3ccc(C#N)cc3)CC2)cc1 (stereo not drawn)	20µM*	-29.6%	.	56.2µM*	-20.4%	35.5µM*
COc1ccc(C2CC(c3cccs3)=NN2S(C)(=O)=O)cc1 (stereo not drawn)	-17.7%	-17.4%	2.1%	-2.3%	21.2%	4.4%
c1ccc2[nH]c(CSc3nc4ccccc4s3)nc2c1	-7.6%	46.0%	-2.5%	-17.1%	-2.8%	-32.0%
COc1ccc(/C=C/C(=O)NCCCN2CCCCCC2)cc1	?	12.5%	.	-26.4%	1.1%	50.1µM*
CC(C)CC1Nc2ncnc(N3CCN(c4ccccn4)CC3)c2N(Cc2ccc(Br)cc2)C1=O (stereo not drawn)	-35.2%	35.2%	-12.8%	-35.0%	.	?
O=C(Nc1nnc(Cc2ccc(Cl)cc2)s1)C1CCCO1 (stereo not drawn)	1.4%	-12.2%	-1.8%	-21.6%	-26.9%	28.2µM*
C/C(=N\NC(=O)c1ccc(Cl)c(Cl)c1)c1ccccn1	?	22.2%[57 µM]	.	7.94µM*	17.6%	-9.5%
c1nc(NCCc2cnc[nH]2)c2ccc(-c3ccc4c(c3)OCO4)cc2n1	79.4µM*	.	.	.	.	.
CC(=O)Nc1nnc(-c2ccco2)o1	3.98µM*	8.1%	13.0%	?	-23.1%	6.8%
O=C(c1ccc(NS(=O)(=O)c2cccc([N+](=O)[O-])c2)cc1)N1CCCCCC1	-10.9%	16.3%	4.6%	6.4%	.	-23.9%
COc1cccc(OC)c1C(=O)NC(=S)N1CCCCC1c1cccnc1 (stereo not drawn)	-10.9%	35.3%	40.4%	28.6%	-9.9%	.
CC1=CC(=O)C2=C(C)CC[C@H]3[C@H](C)C(=O)O[C@@H]3C12 (stereo partly drawn)	.	.	.	.	13.1%	.
CC(=O)c1cccc(NC(=O)c2nccnc2C(=O)O)c1	20µM*	15.0%	1.3%	-10.2%	-20.4%	?
COc1ccc2nc(NC(=O)Cc3ccc(OC)c(S(=O)(=O)N4CCOCC4)c3)sc2c1	-11.5%[11.4 µM]	-23.0%	.	-8.3%	15.7%	79.4µM*
CCOC(=O)c1ccc(NC(=O)NCc2ccc(OC)cc2)cc1	-13.8%	17.7%	46.8%	-2.0%	4.9%	3.7%
COc1ccc(C2=NN(C(C)=O)C(c3cn(-c4ccccc4)nc3-c3cccs3)C2)cc1 (stereo not drawn)	-13.1%	31.4%	.	-21.4%	.	2.3%[59 µM]
Cc1ccc(Sc2ncccc2C(=O)NCc2cc([N+](=O)[O-])ccc2O)c(C)c1	-34.9%	16.0%	.	35.5µM*	-3.3%	.
O=C(CN1CCCCCC1)Nc1ccccc1[N+](=O)[O-]	-27.9%	-0.3%	10.7%[2.29 µM]	-38.1%	14.8%	24.3%[0.501 µM]
Cc1ccc(NC(=O)c2cccc(C(=O)Nc3ccc(C)c(C)c3)n2)cc1C	22.4µM*	-6.0%	.	1.6%	-11.2%	66.8%
C=C(C)CN(CC)C(=O)CSc1ccc(S(=O)(=O)N2CCN(C)CC2)cn1	-4.1%	38.4%	1.2%	9.2%	.	44.7µM*
CCOc1ccc(Nc2ccnc3cc(Cl)ccc23)cc1	-17.4%	25.6%	.	-9.3%	11.3%	-0.2%
Cc1cccc(Nc2nnc(SCC(=O)Nc3ccccc3[N+](=O)[O-])s2)c1	?	-11.7%	-1.7%	-10.8%	7.7%	-23.9%[59 µM]
SMILES	JMJD2A Tudor	HP1b chromo inh	L3MBTL1 block	BAZ2B inh	Sfp inh	G9a inh
COc1ccc2c(c1)O[C@H](c1ccc3c(c1)OCO3)[C@@H](OC(=O)NCCOc1ccccc1)C2=O	.	.	.	.	3.6%	.
c1ccc(CCn2c3ccccc3c3nnc(SCc4ccc5nonc5c4)nc32)cc1	-0.6%	31.2%	.	9.7%	-13.3%	12.4%
CC(=O)COC(=O)c1ccc2noc(-c3ccccc3)c2c1	-32.2%	7.9%	.	50.1µM*	1.6%	-5.4%
CC(OC(=O)c1cccc(-n2cnnn2)c1)C(=O)Nc1ccc(F)cc1 (stereo not drawn)	-10.3%	38.4%	.	-4.4%	1.2%	-5.1%[12.7 µM]
COC(=O)/C(=N\Nc1ccc(Cl)cc1)Sc1nnc(-c2ccc(OC)cc2)n1C	?	15.6%	4.3%	-34.7%	-9.1%	3.16µM*
O=C(O)c1cc(-c2ccc(/C=C3/SC(=S)N(Cc4ccccc4)C3=O)o2)ccc1Cl	56.2µM*	?	.	?	50.1µM*	12.6µM*
COC(=O)c1ccccc1NC(=S)NC(NC(=O)c1ccco1)C(Cl)(Cl)Cl (stereo not drawn)	-32.1%	-5.1%	-4.3%	-2.9%	-3.0%	2.24µM*
Cc1nc(CN(C)c2ncnc3cc(-c4ccc5c(c4)OCO5)ccc23)cs1	89.1µM*	.	.	.	.	.
COc1ccc(-c2ccc3c(N)c(C(=O)c4cccc(OC)c4)sc3n2)cc1	-9.0%	68.6%	.	-18.0%	-13.9%	50.1µM*
CC(C)N1CCc2c(sc(NC(=O)c3ccco3)c2C(N)=O)C1	-12.3%	26.2%	.	-4.0%	-13.2%	.
CCC(C)(C)n1nnnc1C(c1cc2ccc(OC)cc2[nH]c1=O)N1CCCCC1 (stereo not drawn)	-27.0%	-11.1%	.	-6.2%	2.6%	?
CC(C)c1nc(N2CCN(C(=O)c3ccccc3)CC2)c(C#N)c2c1COC(C)(C)C2	-36.0%	12.7%	26.4%[11.4 µM]	-30.3%	-21.9%	?
COc1ccc(Cn2nnnc2C(c2cc3ccc(OC)cc3[nH]c2=O)N2CCCCCC2)cc1 (stereo not drawn)	-27.6%	28.6%	-1.6%	8.5%	-25.3%	8.91µM*
O=C(CSc1nnc(NC(=O)C2CC2)s1)Nc1ccccc1Cl	3.9%	34.6%	.	-10.7%	-25.0%	-12.1%
COC(=O)c1c(NC(=O)c2ccco2)sc2c1CCC2	0.4%	56.2%	5.6%	2.1%	-3.8%	-11.6%
O=C(Nc1cccc(S(=O)(=O)NC2=NCCC2)c1)c1ccccc1	-4.2%	33.9%	8.1%	.	.	.
